Assay outcomes deposited in PubChem by several laboratories.
VLA-4 inh: inhibition in human VLA-4 binding assay, primary screen, VLA-4 allosteric modulator project, MLPCN library, flow cytometry, VLA-4 expressing cells; Integrin alpha-4 (Homo sapiens), P13612; ligand binding flow cytometry; inhibition, % (about 7 µM as worked out from the volumes in the protocol); hit rate 0.2% among 330,000; AID 2557, 2010
PKD1 inh: inhibitors of human PKD1 kinase, biochemical, fluorescence polarization. Serine/threonine-protein kinase D1 (Homo sapiens), Q15139. inhibition, % (concentration not given with the values). PKD1 kinase fluorescence polarization assay. hit rate 0.056% among 200,000
LANA-H2A inh: blockers of LANA interaction with H2A/H2B – biochemical, FP readout, HTS, primary screen | cell-free LANA-H2A/H2B peptide, fluorescence polarization | inhibition, % (test concentration not listed) | hit rate 0.6% among 320,000 | AID 2629, 2010; in the data active = inhibition mostly above about 10%, no sharp cut-off; inactive = mostly below about 6.7%
Pemphigus Ab inh: inhibitors of pemphigus antibody binding to DSG3, primary screen, biochemical, bead-based, flow cytometry, scFv-GFP; hit rate 0.48% among 310,000; AID 588358, 2011; Desmoglein-3 (Homo sapiens), P32926; binding (percent of control), % at 10 µM; DSG3-coupled beads, scFv-anti-DSG3-GFP binding; stronger effect = lower value;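 active = binding more than 3 SD below its plate's average and above zero; inconclusive = below that plate limit but binding exactly zero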
Target sequence (P32926 whole entry, looked up): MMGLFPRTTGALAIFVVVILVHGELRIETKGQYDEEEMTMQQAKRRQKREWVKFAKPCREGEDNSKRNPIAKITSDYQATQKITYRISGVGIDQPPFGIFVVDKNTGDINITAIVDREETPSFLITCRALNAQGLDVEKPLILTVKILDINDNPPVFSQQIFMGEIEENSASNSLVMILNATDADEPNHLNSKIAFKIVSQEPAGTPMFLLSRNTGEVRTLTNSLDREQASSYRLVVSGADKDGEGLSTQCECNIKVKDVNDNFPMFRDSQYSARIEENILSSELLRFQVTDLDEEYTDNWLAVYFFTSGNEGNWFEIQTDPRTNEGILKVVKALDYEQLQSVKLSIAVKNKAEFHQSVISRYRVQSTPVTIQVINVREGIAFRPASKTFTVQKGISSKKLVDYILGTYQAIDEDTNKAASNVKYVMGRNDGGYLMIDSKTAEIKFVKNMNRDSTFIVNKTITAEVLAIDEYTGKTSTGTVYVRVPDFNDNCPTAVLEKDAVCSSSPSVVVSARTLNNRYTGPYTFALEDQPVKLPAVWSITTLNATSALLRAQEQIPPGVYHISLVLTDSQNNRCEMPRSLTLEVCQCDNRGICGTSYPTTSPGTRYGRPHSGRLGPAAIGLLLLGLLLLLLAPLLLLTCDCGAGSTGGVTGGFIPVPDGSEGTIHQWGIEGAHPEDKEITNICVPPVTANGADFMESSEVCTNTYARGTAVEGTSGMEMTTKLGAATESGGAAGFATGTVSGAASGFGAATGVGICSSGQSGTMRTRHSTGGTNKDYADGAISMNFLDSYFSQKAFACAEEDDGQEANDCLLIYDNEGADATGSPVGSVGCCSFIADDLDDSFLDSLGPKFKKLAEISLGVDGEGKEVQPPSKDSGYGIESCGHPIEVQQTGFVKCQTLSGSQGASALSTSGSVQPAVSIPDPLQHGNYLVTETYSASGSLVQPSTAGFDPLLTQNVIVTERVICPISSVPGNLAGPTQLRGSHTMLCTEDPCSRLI
GRK2 inh: compounds blocking aptamer binding on GRK2 – biochemical, human GRK2, bead flow cytometry, HTS, primary screen; FAM-aptamer displacement from GRK2; Beta-adrenergic receptor kinase 1 (Homo sapiens), P25098; inhibition of aptamer binding, % at 10 µM; hit rate 0.59% among 330,000;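 active = inhibition of aptamer binding above 40%, roughly 3 SD of noise, on plates passing a quality check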;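 note: median bead fluorescence of bound FAM aptamer so fluorescent compounds give negative values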
HDAC3 inhib: HDAC3 deacetylase inhibitors, primary screen, biochemical, fluorescence, cell-free homogeneous; recombinant HDAC3, fluorogenic peptide/trypsin coupled; hit rate 0.15% among 320,000; inhibition, % at 8.3 µM; Histone deacetylase 3 (Homo sapiens), O15379; in the data active = inhibition above about 26%, passing the limit was not always enough; inconclusive = no clear call, values can overlap the other calls
GRK2 inh confirm: GRK2 aptamer-displacing inhibitors, retest, confirmation, biochemical, cherry pick 1, bead flow cytometry | shares compounds with GRK2 inh | bead-bound GRK2, FAM-aptamer displacement | aptamer displacement, % at 10 µM | hit rate 4% among 2,000;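 active = aptamer displacement above 40%, near three times the noise of non-fluorescent compounds, on plates passing quality checks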;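 note: negative values mostly reflect intrinsic compound fluorescence rather than true enhancement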
Aptamer quench SP: aptamer fluorescence quenching in GRK2 counter-screen; shares compounds with GRK2 inh; Carboxyfluorescein RNA aptamer on beads, flow cytometry quenching; stronger effect = lower value; fluorescence response (% of DMSO), % at 10 µM; 2,000 tested, under 10 active; AID 504580;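 active = compounds that quench the bead-bound fluorescent RNA probe, cutting fluorescence to under half of the solvent control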;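 note: counterscreen run without GRK2 so only probe quenching by compound is measured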
GRK2 confirm 2: GRK2 aptamer-displacing inhibitors, hit retest, confirmation, biochemical, cherry pick 2, bead flow cytometry | inhibition of aptamer binding, % at 10 µM | AID 504782, 2011 | shares compounds with GRK2 inh | 360 tested, under 10 active | bead-bound GRK2, FAM-aptamer displacement;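 active = inhibition of aptamer binding above 40%, about triple the noise seen with nonglowing compounds, on plates passing quality control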;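 note: negative values mostly come from compounds that fluoresce themselves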
FAM quench CP2: quenches fluorescent RNA aptamer, GRK2 hit artifact | shares compounds with GRK2 inh | carboxyfluorescein RNA aptamer beads, flow cytometry quenching; stronger effect = lower value | fluorescence response vs DMSO, % at 10 µM | 360 tested, under 10 active | AID 588494;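 active = response vs DMSO under 50%, meaning signal dropped by over half, treated as fluorescence quencher; inconclusive = no clear call, values can overlap the other calls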;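 note: labelled aptamer on streptavidin beads without GRK2 as a quench counter-screen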
Numbers stand for hits; n = inactive; u = inconclusive; x = no result given; + = active, no number. Rows were chosen to be rich in hits. Some 1.8% of all compounds tested hit in one or more screens of this group. Cut-off read from the data, not from the text of the source, unless noted: active = inhibition above about 50%; inactive = the rest.

SMILES | VLA-4 inh | PKD1 inh | LANA-H2A inh | Pemphigus Ab inh | GRK2 inh | HDAC3 inhib | GRK2 inh confirm | Aptamer quench SP | others
O=C(Nc1ccc(CN2CCCCC2)cc1)Nc1ccccc1Cl | n | n | n | n | n | n | x | x
Nc1c(C(=O)c2ccccc2)sc2c1c(=O)[nH]c(=O)n2-c1ccccc1 | n | n | n | n | n | n | x | x
COc1ccccc1NC(=O)Nc1ccnn1C1CCN(C(=O)c2cccnc2)CC1 | n | x | n | n | n | n | x | x
Cc1cccc2c1cnn2C(=O)CCC(=O)N1CCC(C)CC1 | n | x | n | n | 70 | n | n | n
Cc1occc1C(=O)NCc1cccc(CNC(=O)c2ccoc2C)c1 | n | n | n | x | 47 | n | n | n
Cc1cc(=O)oc2cc(OCC(=O)N/N=C/c3cc([N+](=O)[O-])ccc3O)ccc12 | n | n | + | n | 75 | n | n | n
COCCCN1C(=O)C(=O)/C(=C(/O)c2ccc(S(=O)(=O)N3CCCCC3)cc2)C1c1ccc(O)cc1 (stereo unspecified) | n | x | n | n | n | n | n | n
Cc1ccc(S(=O)(=O)N2C[C@H]3[C@H]4C(=O)N(c5ccccc5)C(=O)[C@H]4C[C@H](OC(=O)Nc4cccs4)[C@@]3(O)C2)cc1 | x | x | x | n | x | x | x | x
COc1cc2c(cc1NC(=O)c1cccc([N+](=O)[O-])c1)oc1ccccc12 | n | n | n | n | 92 | n | n | n
CCOc1ccc(Nc2ccc(N)c(S(=O)(=O)O)c2)cc1 | x | x | x | n | x | x | x | x
CC(=O)C1CCC2C3CC(C)=C4CC(O)CCC4(C)C3CCC12C (stereo unspecified) | x | x | x | n | x | x | x | x
Nc1c(C(=O)c2ccc(Cl)cc2)sc2c1c(=O)[nH]c(=O)n2-c1ccccc1 | n | n | n | n | 100.0 | n | x | x | GRK2 confirm 2=n;FAM quench CP2=n
O=C(N=c1ccn(-c2nc3ccccc3nc2NS(=O)(=O)c2ccccc2)cc1)c1ccccc1Cl | n | x | n | n | n | n | x | x
CC(=Nc1ccccc1)C1=C(O)CC(C)(C)CC1=O | n | n | n | n | n | n | x | x
COC(=O)c1c(-n2c(C)cc(C=O)c2C)sc2c1CCCC2 | n | n | n | n | n | n | x | x
O=C(NN1C(=O)C2C3CCC(O3)C2C1=O)c1ccco1 (stereo unspecified) | n | n | n | n | n | n | x | x
C=CCSC1=C(C#N)C(c2ccccc2OCC)CC(=O)N1 (stereo unspecified) | n | n | n | n | n | n | n | n
O=C1C=C(N2CCN(c3ccccn3)CC2)C(=O)c2c(O)ccc(O)c21 | x | x | x | n | x | x | x | x
Cc1ccc(S(=O)(=O)Nc2ccc(S(=O)(=O)Nc3nccs3)cc2)cc1C | n | x | x | n | n | x | x | x
CCCn1nnnc1NCc1c(F)cccc1Cl | n | n | n | n | 100 | n | n | n
COC(=O)c1ccc(N2CCN(c3ccccc3)CC2)c(NC(=O)C2CC2)c1 | n | n | n | n | n | n | x | x
Cc1ccc(CSc2nc3ccncc3[nH]2)cc1 | n | n | n | n | 78 | x | n | n
COc1c(C(=O)NNC(=O)c2ccccc2)csc1Br | n | x | n | n | n | n | x | x
CCCc1c(OCCCOc2ccc(OCC(=O)O)cc2)ccc(C(C)=O)c1O | n | x | n | n | n | n | x | x
CC1Sc2ccc(S(=O)(=O)CCC(=O)Nc3ccc(C(C)C)cc3)cc2NC1=O (stereo unspecified) | n | x | n | n | n | n | x | x
SMILES | VLA-4 inh | PKD1 inh | LANA-H2A inh | Pemphigus Ab inh | GRK2 inh | HDAC3 inhib | GRK2 inh confirm | Aptamer quench SP | others
Cc1ccc(C)c(OCC(=O)N(C)CC(=O)Nc2ccc(Cl)c(C(F)(F)F)c2)c1 | n | x | n | n | 79 | n | n | n
COc1ccc(NC(=O)c2ccc(CN3CCN(c4ccccc4)CC3)cc2)cc1 | n | n | n | x | n | n | x | x
OC(C#CCCN1CCCCC1)(c1ccccc1)c1ccccc1 | n | x | n | n | n | n | x | x
CCOC(=O)N1CCc2c(sc(NC(=O)CCS(=O)(=O)c3ccccc3)c2C(N)=O)C1 | n | x | n | n | n | n | x | x
CCOc1ccc(/C=N/NC(=O)C(O)c2ccccc2)c(O)c1 (stereo unspecified) | n | x | n | n | n | n | x | x
COc1cccc(NC(=O)CN(C)C(=O)c2ccc(COc3ccccc3)cc2)c1 | n | x | n | n | n | n | x | x
COc1ccc(NC(=O)Nc2sc(=S)n(C)c2C)cc1 | n | n | n | n | 98 | n | n | n
CCCN(CCC)CCCNC(=O)c1ccc(CS(=O)(=O)c2c(Cl)cccc2Cl)o1 | n | x | n | n | 48.0 | n | x | x | GRK2 confirm 2=n;FAM quench CP2=n
CSc1ccc(CCNC(=O)c2cc(C)nn2-c2ccccc2)cc1 | n | x | n | n | n | n | x | x
CCC(=O)NCCn1c(C)cc2ccccc21 | n | n | n | n | n | x | x | x
CC1(c2ccc3ccccc3c2)NC(=O)N(CC(=O)N2CCN(c3ccccc3O)CC2)C1=O (stereo unspecified) | n | x | n | n | n | n | n | n
C=CCn1c(NC(=O)c2ccccc2Cl)c(C#N)c2nc3ccccc3nc21 | n | n | n | n | 43 | n | n | n
O=C(CNC(=O)c1ccccc1)N/N=C/c1ccccc1Cl | n | n | n | n | 47 | n | n | n
COc1ccc(C2=NO[C@@H]3C(=O)N(c4ccc5c(c4)OCCO5)C(=O)[C@H]23)cc1OC | n | n | n | n | n | n | x | x | GRK2 confirm 2=n;FAM quench CP2=n
